# The full list was thinned out, with the strongest signals kept by preference.
# B1: a L Fucosidase (Streptosporangium roseum), D2B1P1_STRRD (protein)
# chain: MRRKLLLVPAVGLLVIGSIFATQPVASADTPPVYEPTVESLNSHPVPQWFNDDKFGIFIHWGAYSVPAWGPRGSYAEWYGNYMNAGGSATNAHHKATYGQDFNYDAFLQQWKAEKFDPADWVKLFKDAGAKYFVLTSKHHEGMALWDSKSSGRDSVDLGPGRDLAKELFDAARKDEAKLKAGFYYSLYEWYNPAYTGRPATNPYTGAEIPYTGAPGGGDYVKDYMLPQMRELIDGYDPDIIWCDGQWEKPASYWNTAGVIADYYNKALNSGKEVAVANRCKIQSGNLDSPELDFQTPEYTVKPDIDPVKWESSRGIAHSYGYNQNEPEEDHLTSDQLVDSLVDIVSKNGNLLLDIGPKADGTIPEIQRQRLLDIGAWLKANGEAIYGTTYWNRAEEKGGPDDVRYTAKDATLYATALKWPGEQLTLGADLPVDHSTRITMLGSGARLSWSRDEQGRVVVNTPQEAGKHAYVFKIETPGVRSLLRTSSSLAKEIAPGRTISGELTVTNPGKRHTPATKLSLTVPQGWTATLGAPRVRPLGPGESVKVPISVSAPEGVAPAPYTLGLYQRTGRMGTTTALPLTVNRPNLSLGKPATQKSTGYDAPASRAVDGNTGGDWSAGSTTHTAEPEKQAWWQVDLGASARLDSVDVWNRLDCCADRLKDFWVMASDQPFTTDDLDQARTAPGVTAVHVGEQAGSPSKVKLPEGTRGRYVRIQLASPSNPLSLAEVQVRGSMARPNLSLGKPATQKSTGYDAPASRAVDGNTGGDWSAGSTTHTAEPEKQAWWQVDLGASARLDSVDVWNRLDCCADRLKDFWVMASDQPFTTDDLDQARTAPGVTAVHVGEQAGSPSKVKLPEGTRGRYVRIQLASPSNPLSLAEVQVRLEHHHHHHS
# Tests used:
# Experiment in all cases: glycan array binding signal (z-score within array); higher = stronger binding
# Settings in all cases: glycan notation: IUPAC condensed, linker removed
# [1] = biological target: Gal(b1-4)GlcNAc(b1-3)Gal(b1-4)GlcNAc(b1-3)[Gal(b1-4)GlcNAc(b1-3)Gal(b1-4)GlcNAc(b1-6)]GalNAc
# Procedure, shortened: (§1)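 Glycan array binding is given as a within-array Z-score, which can be read as non-binding when negative. The arrays, 3228 of them, came from the Consortium for Functional Glycomics database and were retained only where the protein sequence was available. Z-scores were averaged across arrays of the same protein sequence at different concentrations or buffers and across linkers.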
# Gal6S(b1-4)Glc = biological target: Gal6S(b1-4)Glc
# Procedure, shortened: as §1
# [2] = biological target: GalNAc(a1-3)GalNAc(b1-3)Gal(a1-4)Gal(b1-4)Glc
# Procedure, shortened: as §1
# GalNAc(b1-4)GlcNAc = biological target: GalNAc(b1-4)GlcNAc
# Procedure, shortened: as §1
# GlcA(b1-3)Gal = biological target: GlcA(b1-3)Gal
# Procedure, shortened: as §1
# GlcA(b1-6)Gal = biological target: GlcA(b1-6)Gal
# Procedure, shortened: as §1
# [3] = biological target: GlcNAc(b1-3)Gal(b1-4)GlcNAc(b1-3)Gal(b1-4)GlcNAc(b1-3)Gal(b1-4)GlcNAc(b1-2)[GlcNAc(b1-3)Gal(b1-4)GlcNAc(b1-3)Gal(b1-4)GlcNAc(b1-3)Gal(b1-4)GlcNAc(b1-6)]Man(a1-6)[GlcNAc(b1-3)Gal(b1-4)GlcNAc(b1-3)Gal(b1-4)GlcNAc(b1-3)Gal(b1-4)GlcNAc(b1-2)Man(a1-3)]Man(b1-4)GlcNAc(b1-4)[Fuc(a1-6)]GlcNAc
# Procedure, shortened: as §1
# [4] = biological target: GlcNAc(b1-3)Gal(b1-4)GlcNAc(b1-3)Gal(b1-4)GlcNAc(b1-3)Gal(b1-4)GlcNAc(b1-3)Gal(b1-4)GlcNAc(b1-2)Man(a1-3)[GlcNAc(b1-3)Gal(b1-4)GlcNAc(b1-3)Gal(b1-4)GlcNAc(b1-3)Gal(b1-4)GlcNAc(b1-3)Gal(b1-4)GlcNAc(b1-2)Man(a1-6)]Man(b1-4)GlcNAc(b1-4)[Fuc(a1-6)]GlcNAc
# Procedure, shortened: as §1
# Kdn(a2-3)Gal(b1-4)Glc = biological target: Kdn(a2-3)Gal(b1-4)Glc
# Procedure, shortened: as §1
# [5] = biological target: Man(a1-2)Man(a1-2)Man(a1-3)Man
# Procedure, shortened: as §1
# [6] = biological target: Man(a1-2)Man(a1-3)[Man(a1-2)Man(a1-6)]Man(a1-6)[Man(a1-2)Man(a1-2)Man(a1-3)]Man(b1-4)GlcNAc(b1-4)GlcNAc
# Procedure, shortened: as §1
# Man(a1-3)[Man(a1-6)]Man = biological target: Man(a1-3)[Man(a1-6)]Man
# Procedure, shortened: as §1
# [7] = biological target: Neu5Ac(a2-3)Gal(b1-3)GlcNAc(b1-6)GalNAc
# Procedure, shortened: as §1
# [8] = biological target: Neu5Ac(a2-3)Gal(b1-4)GlcNAc(b1-3)Gal(b1-4)GlcNAc(b1-2)Man(a1-3)[Neu5Ac(a2-3)Gal(b1-4)GlcNAc(b1-3)Gal(b1-4)GlcNAc(b1-2)Man(a1-6)]Man(b1-4)GlcNAc(b1-4)GlcNAc
# Procedure, shortened: as §1
# [9] = biological target: Neu5Ac(a2-3)Gal(b1-4)GlcNAc(b1-6)[Neu5Ac(a2-3)Gal(b1-3)]GalNAc
# Procedure, shortened: as §1
# [10] = biological target: Neu5Ac(a2-6)Gal(b1-3)GlcNAc(b1-3)[Gal(b1-4)GlcNAc(b1-6)]Gal(b1-4)Glc
# Procedure, shortened: as §1
# Neu5Ac(a2-6)Gal(b1-4)Glc = biological target: Neu5Ac(a2-6)Gal(b1-4)Glc
# Procedure, shortened: as §1
# [11] = biological target: Neu5Ac(a2-6)Gal(b1-4)GlcNAc(b1-2)Man(a1-3)Man(b1-4)GlcNAc(b1-4)GlcNAc
# Procedure, shortened: as §1
# [12] = biological target: Neu5Ac(a2-6)Gal(b1-4)GlcNAc(b1-2)[Neu5Ac(a2-6)Gal(b1-4)GlcNAc(b1-4)]Man(a1-3)[GlcNAc(b1-4)][Neu5Ac(a2-6)Gal(b1-4)GlcNAc(b1-4)Man(a1-6)]Man(b1-4)GlcNAc(b1-4)GlcNAc
# Procedure, shortened: as §1
# [13] = biological target: Neu5Ac(a2-6)Gal(b1-4)GlcNAc(b1-6)[Gal(b1-3)GlcNAc(b1-3)]Gal(b1-4)Glc
# Procedure, shortened: as §1
# [14] = biological target: Neu5Ac(a2-6)GalNAc(b1-4)GlcNAc6S
# Procedure, shortened: as §1
# [15] = biological target: Neu5Ac(a2-8)Neu5Ac(a2-3)Gal(b1-3)GalNAc(b1-4)[Neu5Ac(a2-3)]Gal(b1-4)Glc
# Procedure, shortened: as §1
# [16] = biological target: Neu5Ac(a2-8)Neu5Ac(a2-3)[GalNAc(b1-4)]Gal(b1-4)Glc
# Procedure, shortened: as §1
# [17] = biological target: Neu5Ac(a2-8)Neu5Ac(a2-8)Neu5Ac(a2-3)[GalNAc(b1-4)]Gal(b1-4)Glc
# Procedure, shortened: as §1
# [18] = biological target: Neu5Gc(a2-3)Gal(b1-4)GlcNAc(b1-3)Gal(b1-4)GlcNAc(b1-2)Man(a1-3)[Neu5Gc(a2-3)Gal(b1-4)GlcNAc(b1-3)Gal(b1-4)GlcNAc(b1-2)Man(a1-6)]Man(b1-4)GlcNAc(b1-4)GlcNAc
# Procedure, shortened: as §1
# [19] = biological target: Neu5Gc(a2-6)Gal(b1-4)GlcNAc
# Procedure, shortened: as §1
# [20] = biological target: Neu5Gc(a2-8)Neu5Gc(a2-3)Gal(b1-4)GlcNAc(b1-3)Gal(b1-4)GlcNAc
# Procedure, shortened: as §1
# [21] = biological target: Neu5Gc(b2-6)Gal(b1-4)GlcNAc
# Procedure, shortened: as §1
binder,measurement,setting,value
B1,glycan array binding signal (z-score),[1],-0.245
same,glycan array binding signal (z-score),Gal6S(b1-4)Glc,-0.356
same,glycan array binding signal (z-score),[2],-0.338
same,glycan array binding signal (z-score),GalNAc(b1-4)GlcNAc,-0.528
same,glycan array binding signal (z-score),GlcA(b1-3)Gal,-0.445
same,glycan array binding signal (z-score),GlcA(b1-6)Gal,-0.444
same,glycan array binding signal (z-score),[3],-0.512
same,glycan array binding signal (z-score),[4],1.09
same,glycan array binding signal (z-score),Kdn(a2-3)Gal(b1-4)Glc,-0.16
same,glycan array binding signal (z-score),[5],-0.582
same,glycan array binding signal (z-score),[6],-0.104
same,glycan array binding signal (z-score),Man(a1-3)[Man(a1-6)]Man,0.008
same,glycan array binding signal (z-score),[7],-0.493
same,glycan array binding signal (z-score),[8],0.456
same,glycan array binding signal (z-score),[9],-0.417
same,glycan array binding signal (z-score),[10],-0.585
same,glycan array binding signal (z-score),Neu5Ac(a2-6)Gal(b1-4)Glc,-0.462
same,glycan array binding signal (z-score),[11],-0.533
same,glycan array binding signal (z-score),[12],-0.202
same,glycan array binding signal (z-score),[13],-0.507
same,glycan array binding signal (z-score),[14],-0.481
same,glycan array binding signal (z-score),[15],-0.521
same,glycan array binding signal (z-score),[16],-0.558
same,glycan array binding signal (z-score),[17],-0.388
same,glycan array binding signal (z-score),[18],0.548
same,glycan array binding signal (z-score),[19],-0.317
same,glycan array binding signal (z-score),[20],-0.268
same,glycan array binding signal (z-score),[21],-0.474
